{
  "source": "PubChem BioAssay (NCATS)",
  "note": "Inconclusive results are not listed. Values without a mark were called inactive. Active and inactive are the calls of the source. Calls come from the whole dose curve; as a rule, active = well fitted inhibition curve with a large enough effect; inconclusive = small, poorly fitted or top-dose-only effect; inactive = no such curve, though single readings can be large or run the other way. Where a SMILES comes first, the peptide text is derived from it. Bridges are numbered along the chain shown (N, C = ends). [ ]: non-standard residue; d: D form. NMeY = CN[CH](Cc1ccc(O)cc1)C(=O)O",
  "data": [
    {"test_system": "Zika virus NS2B-NS3 protease (linked construct)", "test": "Primary screen NINDS Rhodamine qHTS for Zika virus inhibitors (AID 1347160); note: nearly all actives have a fitted effect of over 55% in size; for activity change, negative = inhibition: % is set by controls: 0 for no effect and ±100 for the full control effect", "conditions": "purified NS2B-NS3 protease, Rhodamine110 substrate fluorescence; series mostly up to 57.1 µM; activity change, negative = inhibition: at the top concentration", "procedure,_shortened": "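Kinetic fluorescence (Ex 480 nm, Em 540 nm) over 15 min with 1.5 microM Rhodamine110 peptide and 25 nM linked protease.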", "values": [
      {"smiles": "Cc1csc(NC(=O)c2ccc(COc3cccc(Cl)c3)o2)n1", "activity change, negative = inhibition": "79.3%"},
      {"smiles": "OC/C=C/c1ccc(O[C@@H]2O[C@H](CO)[C@@H](O)[C@H](O)[C@H]2O)cc1", "outcome": "inactive [at 33.1 µM]"},
      {"smiles": "COc1c(C)c(OCC(O)C(C)(C)O)cc2c1COC2=O", "note": "(centres undefined)", "activity change, negative = inhibition": "-1.74%"},
      {"smiles": "CC1(C)CCCC2(C)C(C(=O)O)=CCC12", "note": "(centres undefined)", "activity change, negative = inhibition": "20.7%"},
      {"smiles": "CC1CC(O)/C=C/C(O)C(O)CC(=O)Cc2c(Cl)c(O)cc(O)c2C(=O)O1", "note": "(centres undefined)", "activity change, negative = inhibition": "-12.2% [at 33.1 µM]"},
      {"smiles": "C(#Cc1nc2ncccc2nc1OCCN1CCCC1)c1ccccc1", "activity change, negative = inhibition": "22.9%"},
      {"smiles": "COc1ccc(/C=C/C(=O)O[C@@H]2[C@@H](O)[C@H](C)O[C@@H](O[C@H]3[C@@H]4C=CO[C@@H](O[C@H]5O[C@@H](CO)[C@H](O)[C@@H](O)[C@@H]5O)[C@@H]4[C@@]4(CO)O[C@@H]34)[C@@H]2OC(C)=O)cc1", "activity change, negative = inhibition": "-7.47% [at 15.1 µM]"},
      {"smiles": "CN=C(N)NCCCCC/C=C(/C)CC(C)C1OC(=O)C(C)C(O)/C=C/C(C)C(O)CC(O)C(C)C(O)CCC(C)C(O)CC2(O)OC(CC(OC(=O)CC(=O)O)CC(O)CC(O)C(C)C(O)/C(C)=C/CCC1C)CC(O)C2O", "note": "(centres undefined)", "activity change, negative = inhibition": "24.2% [at 15.1 µM]"},
      {"smiles": "O=C(Nc1ccn[nH]1)c1c(F)cccc1F", "outcome": "inactive"},
      {"smiles": "CC1C(OC(=O)c2ccccc2)C(O)C2C(C(=O)O)=COC(OC3OC(CO)C(O)C(O)C3O)C12", "note": "(centres undefined)", "outcome": "inactive [at 33.1 µM]"},
      {"smiles": "C/C1=C\\CCC2=C[C@@H](OC2=O)c2c(C)coc2C1", "activity change, negative = inhibition": "-7.98%"},
      {"smiles": "CCC(C)C1NC(=O)C2CCCN2C(=O)C(NC(C)=O)C(C)OC(=O)C(Cc2ccc(OC)cc2)N(C)C(=O)C2CCCN2C(=O)C(C(C)C)NC1=O", "note": "(centres undefined) (Ac-TPIVP[NMeY](Me); ester 1-C; configuration not given here)", "outcome": "inactive [at 15.1 µM]"},
      {"smiles": "N=c1nc2n(cc1F)C1OC(CO)C(O)C1O2", "note": "(centres undefined)", "outcome": "inactive"},
      {"smiles": "CN1CCN(C(=O)c2ccc3cc(CCNc4ncnc5ccc(C#N)cc45)ccc3c2)CC1", "activity change, negative = inhibition": "29.9%"},
      {"smiles": "N#C[C@@H]1C[C@H](F)CN1C(=O)CNC1[C@H]2CN(C(=O)c3ccc(F)cc3)C[C@@H]12", "note": "(some centres undefined)", "activity change, negative = inhibition": "5.11%"},
      {"smiles": "C=C(C(=O)O)C1CCC2(C)CCCC(C)(O)C2C1", "note": "(centres undefined)", "activity change, negative = inhibition": "3.28%"},
      {"smiles": "C=C1C(=O)OC2C1C(O)CC1(C)C(O)CCC(C=O)C21", "note": "(centres undefined)", "activity change, negative = inhibition": "14.3%"},
      {"smiles": "CCC(O)C(C)C1CCC(C(C)C(=O)O)O1", "note": "(centres undefined)", "activity change, negative = inhibition": "-5.36%"},
      {"smiles": "C/C=C/C1=CC2=C(CO1)C(=O)C(C)(O)C(OC(=O)c1c(C)cc(OC)cc1O)C2", "note": "(centres undefined)", "activity change, negative = inhibition": "-4.67% [at 33.1 µM]"},
      {"smiles": "C=CC1C(OC2OC(CO)C(O)C(O)C2O)OC=C2C(=O)N3C(C(=O)O)Cc4c([nH]c5ccccc45)C3CC21", "note": "(centres undefined)", "outcome": "inactive [at 33.1 µM]"},
      {"smiles": "COc1cc(Br)c(Nc2nc(-c3c(C)nc4ncccn34)cs2)c(Br)c1", "activity change, negative = inhibition": "20.1%"},
      {"smiles": "C[C@@H]1O[C@@H](O[C@H]2[C@@H]3C=CO[C@@H](O[C@@H]4O[C@H](CO)[C@@H](O)[C@H](O)[C@H]4O)[C@@H]3[C@@]3(CO)O[C@@H]23)[C@H](OC(=O)/C=C/c2ccccc2)[C@H](O)[C@H]1O", "activity change, negative = inhibition": "5.24% [at 15.1 µM]"},
      {"smiles": "C[C@@H]1O[C@@H](O[C@H]2[C@@H]3C=CO[C@@H](O[C@@H]4O[C@H](CO)[C@@H](O)[C@H](O)[C@H]4O)[C@@H]3[C@@]3(CO)O[C@@H]23)[C@H](OC(=O)/C=C/c2ccc(O)c(O)c2)[C@H](O)[C@H]1O", "activity change, negative = inhibition": "-3.93% [at 15.1 µM]"},
      {"smiles": "CC1=C2C3OC(=O)C(C)C3(O)CCC2(C)CCC1O", "note": "(centres undefined)", "activity change, negative = inhibition": "-44.3%"},
      {"smiles": "Cc1noc(=O)c2ccc(NC(=O)C(O)(CC(C)(C)c3cccc4c3OCC4)C(F)(F)F)cc12", "note": "(centres undefined)", "activity change, negative = inhibition": "7.46%"},
      {"smiles": "CC1(C)CCCC2(C)C1CC(=O)C13CC(CCC12)C(O)(CO)C3", "note": "(centres undefined)", "activity change, negative = inhibition": "-18.5% [at 33.1 µM]"},
      {"smiles": "CO[C@H]1/C=C/C=C/C=C/C[C@H](OC(=O)[C@@H](C)NC(=O)C2CCCCC2)[C@H](C)[C@@H](O)/C(C)=C/CCc2cc(O)cc(c2)NC(=O)C1", "activity change, negative = inhibition": "-15.5% [at 15.1 µM]"},
      {"smiles": "C/C=C/c1ccc(O[C@@H]2O[C@H](CO)[C@@H](O)[C@H](O)[C@H]2O)c(OC)c1", "activity change, negative = inhibition": "-12.2% [at 33.1 µM]"},
      {"smiles": "Nc1nc2c(c(=O)[nH]1)C[C@@H](CCc1ccc(C(=O)N[C@@H](CCC(=O)O)C(=O)O)cc1)CN2", "activity change, negative = inhibition": "30%"},
      {"smiles": "CC(C)=CCC/C(C)=C/CCC1(C)Oc2c(c(O)cc3c2CN(C(CCC(=O)O)C(=O)O)C3=O)CC1O", "note": "(centres undefined)", "activity change, negative = inhibition": "-13.2% [at 33.1 µM]"},
      {"smiles": "O=C(Nc1ccccc1)N1CCN(Cc2ccc3ccccc3n2)CC1", "activity change, negative = inhibition": "21.3%"},
      {"smiles": "C[C@@H]1C[C@@H]2O[C@H]2/C=C\\C=C\\C(=O)Cc2c(Cl)c(O)cc(O)c2C(=O)O1", "activity change, negative = inhibition": "-15.4% [at 33.1 µM]"},
      {"smiles": "C=C1C(=O)O[C@H]2C1[C@H](OC(=O)/C(=C/CO)COC(=O)/C(C)=C/CO)CC(=C)[C@@H]1CC(=O)[C@@H](C)[C@@H]12", "note": "(some centres undefined)", "outcome": "inactive [at 33.1 µM]"},
      {"smiles": "COC(=O)C1=CO[C@@H](O[C@@H]2O[C@H](CO[C@@H]3O[C@H](COC(=O)/C=C/c4cc(OC)c(O)c(OC)c4)[C@@H](O)[C@H](O)[C@H]3O)[C@@H](O)[C@H](O)[C@H]2O)[C@@H]2C(CO)=CC[C@H]12", "activity change, negative = inhibition": "-2.01% [at 15.1 µM]"}
    ]}
  ]
}
